Rows were chosen to be rich in hits. Some 7.1% of all compounds tested hit in one or more screens of this group.
ATXN2 expr inh – Primary qHTS for Inhibitors of ATXN expression | HEK-293 ATXN2-luciferase reporter, luminescence, 24 h | Potency, µM (titrated, usually from 57 µM), for inactives: at the top dose activity change, negative = inhibition, hits mostly inhibitors | 360,000 compounds, 0.72% hits | AID 1745845, 2022; note: potency is the fitted concentration of half-maximal effect; % is set by controls: 0 for no effect and ±100 for the full control effect; nearly all actives have a fitted effect of over 55% in size
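qHTS (up to 57 uM final) was run with 24 h compound exposure of reporter cells at 37 °C. Each well was multiplexed: SteadyGlo luminescence measured ATXN2-luciferase expression after a fluorogenic Gly-Phe-AFC viability readout (25 uM final).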
MCF10A rereplic – A quantitative high throughput screen for small molecules that induce DNA re-replication in MCF 10a normal breast cells. 350,000 compounds, 2.9% hits. Potency, µM (series often up to 46.1 µM), without a hit: at the top dose activity, positive = re-replication, hits mostly activators. MCF 10A DNA re-replication, Hoechst nuclear intensity, 48 h; note: potency is the fitted concentration of half-maximal effect; % of control where 0% means no effect; nearly all actives have a fitted effect of over 50% in size
SW480 rereplic – A quantitative high throughput screen for small molecules that induce DNA re-replication in SW480 colon adenocarcinoma cells; 340,000 compounds, 1.8% hits; SW480 DNA re-replication, Hoechst DNA content imaging, 48 h; AID 624297, 2012; Potency, µM (doses to about 46.1 µM), for the others: at the top dose re-replication activation, usual class: activators; note: potency is the fitted concentration of half-maximal effect; % of control where 0% means no effect; nearly all actives have a fitted effect of over 55% in size
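250 cells/well; 23 nL cpd via pin tool; 48 hr, 37 C, 5% CO2; Hoechst 40 min; imager read of total nuclear intensity, ex 405/em 500-530 nm.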
IL1B secr inh – qHTS for Inhibitors of Inflammasome Signaling: IL-1-beta AlphaLISA Primary Screen. THP-1 LPS/ATP IL-1B secretion, AlphaLISA, 16 h; hits give low values. activity change, % at 57.5 µM. 360,000 compounds, 4.7% hits. AID 743279, 2014; in the data active = activity change below about -50%; inconclusive = mostly about -30% to -49%; note: % is set by controls: 0 for no effect and ±100 for the full control effect
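THP-1 cells pretreated 1 hr with compounds (up to 57.5 uM final), then stimulated with LPS (250 ng/mL final) plus ATP (1.25 mM final); secreted IL-1B measured by AlphaLISA after 16 hr, decreased signal indicating inhibition.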
PINK1 modulator – A Quantitative High throughput Screen to Identify Chemical Modulators of PINK1 Expression; PINK1 immunofluorescence, high-content cytometry, 24 h; Potency, µM (highest dose often 76.6 µM), without a hit: at the top dose activation (PINK1 increase), actives largely listed as activators; 410,000 compounds, 0.2% hits; active = well fitted activation curve with a large enough effect; inconclusive = small, poorly fitted or top-dose-only effect; cell line not stated here; note: potency is the fitted concentration of half-maximal effect; % of control where 0% means no effect; nearly all actives have a fitted effect of over 65% in size
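Stable cell line treated 24 h with compounds at 5 concentrations (CCCP controls), then fixed and immunostained for PINK1 plus nuclear and cell stains; PINK1 immunofluorescence quantified by laser-scanning microplate cytometry.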
S2 tox – Viability Counterscreen for Primary qHTS for Inhibitors of ATXN expression | 400,000 compounds, 0.49% hits | Potency, µM (doses to about 56.7 µM), usual class: cytotoxic | S2 cells (HEK-293 line with an ATXN2-luciferase reporter) viability, CellTiter-Fluor protease fluorescence, 24 h; note: potency is the fitted concentration of half-maximal effect; nearly all actives have a fitted effect of over 40% in size
The depositor's hits bear a star; i = inactive; ? = inconclusive; . = no result shown; ! = not confirmed by another sample; [ ] = another dose, or the depositor's remark. Unless noted, calls come from the whole dose curve; as a rule, active = well fitted curve in the direction sought with a large enough effect; inconclusive = small, poorly fitted or top-dose-only effect, or another doubt; inactive = no such curve, though single readings can be large; an effect the other way counts as inactive or inconclusive.

SMILES	ATXN2 expr inh	MCF10A rereplic	SW480 rereplic	IL1B secr inh	PINK1 modulator	S2 tox
CCc1ccc(CN(Cc2ccco2)C(=O)COc2ccc(Cl)cc2C)cc1	.	.	.	.	2%	.
CCN(CC)c1ccc2nc3ccc(N)cc3[n+](-c3ccccc3)c2c1	13µM*	?	?	-6	10µM*	16µM*
Cc1ccc(S(=O)(=O)NCC(=O)NCC(=O)OCc2c(F)cccc2Cl)cc1	-7%	9%	18µM*	19	1%	i
OC(CNCc1ccccc1)(c1ccccc1)c1ccccc1	.	-1%	3%	-10	5%	?
CCc1ccc(NC(=O)CSc2nc3ccccc3c(=O)n2CCNC(C)=O)cc1	-5%	.	.	.	2%	i
CCc1ccccc1NC(=O)CN1CCN(CC(=O)Nc2ccc3c(c2)OC2(CCCCC2)O3)CC1	-29%	6.5µM*	8.2µM*	-15	2%	i
c1ccc(CCNc2ncnc3c2cnn3-c2ccccc2)cc1	88%	?	18µM*	?	.	i
COc1ccc(OCC(=O)Nc2ccccc2C(=O)OCc2cc(=O)n3nc(C)sc3n2)cc1	.	.	.	.	0%	.
C=CCN1C(=O)C2(NC(=O)c3ccccc3N2)c2ccccc21 (configuration not stated)	49%[11.3 µM]	?	18µM*	53	6%	?
Cn1nnnc1Sc1ccc([N+](=O)[O-])cc1Cl	-10%	?	?	24	2%	i
COC(=O)C[C@H]1C=C[C@H](NC(=O)c2ccccn2)[C@@H](CO)O1	.	.	.	10	.	.
CCC1CN(C(=O)N2CCC(C(=O)NCc3cccc(C)c3)CC2)c2ccccc2O1 (configuration not stated)	.	.	.	.	0%	.
CC(C)n1c(SCC(=O)Nc2nc3ccccc3s2)nc2c1c(=O)n(C)c(=O)n2C	?	?	?	-52*	2%	i
Cc1[nH]nc(-c2cccnc2)c1N=NN(C)C	0%	1.6µM*	2.6µM*	-104*	1%	.
COc1cccc(/C=C/C(=O)c2ccc(C)c([N+](=O)[O-])c2)c1	-6%	6.5µM*	?	-83*	1%	i
O=C(Nc1ccccc1SC(=O)c1ccccc1)c1ccccc1	.	.	.	20	0%	?
CCn1ncc(C2C(C(=O)Nc3ccc(C)cn3)=C(C)NC3=C2C(=O)CCC3)c1C (configuration not stated)	-14%	6%	0%	8	-1%	i
Cc1ncoc1C(=O)N1CCOc2ccc(CN3CCN(c4ccccn4)CC3)cc2C1	.	.	.	.	1%	i
Cn1c2c(c(=O)n(C)c1=O)C(C(F)(F)F)(C(F)(F)F)N=C(CCC1CCCCC1)N2	?	?	18%	-58*	?	i
CCCCOc1ccc(C(=O)NCC(=O)NCCOc2ccccc2OC)cc1	-5%	9%	0.92µM*	-15	2%	i
CN(Cc1cccs1)c1nc(-c2cccnc2)nc2ccccc12	-24%	?	2%	-92*	0%	.
COc1cccc(C(=O)NC(C)c2ccc(-c3ccccc3)cc2)c1OC (configuration not stated)	-11%	?	?	-64*	0%	i
O=C(NCc1ccc(F)cc1)c1ccc(CS(=O)Cc2ccc(Cl)cc2)o1 (configuration not stated)	.	.	.	.	-1%	.
CCn1c2ccccc2c2cc(CN3CCN(Cc4cc(OC)ccc4O)CC3)ccc21	-24%	?	?	-84*	1%	i
O=C(Cn1ncc(Cl)c(Cl)c1=O)c1ccc2c(c1)OCCO2	?	2.9µM*	?	-99*	-5%	.
Cc1ccccc1Nc1c(-c2ccccn2)nc2ccccn12	.	?	19%	-23	9%	?
CN(CC=CC#CC(C)(C)C)Cc1cccc2ccccc12	-15%	.	.	.	.	.

Screening data as filed in PubChem.
